Laboratory results as given in PubChem BioAssay (NCATS).
Records with an inconclusive call do not appear. Activity calls are given as the source filed them. Unless noted, calls follow the shape of the dose curve; as a rule, active = well fitted curve in either direction with a large enough effect (not every such curve was filed as active); inconclusive = small, poorly fitted or top-dose-only effect, or another doubt; inactive = flat fitted curve, though single readings scatter.

What was measured:
[1] = target: Lysosomal acid glucosylceramidase (Homo sapiens) (UniProt P04062); test: Glucocerebrosidase-p2 (AID 348; in the data active = potency below about 10 µM; also: potency is read from the fitted curve at half-maximal effect); details: purified GBA, blue fluorogenic substrate, 40 min
Lysosomal acid glucosylceramidase (Homo sapiens), sequence (P04062 whole entry, looked up): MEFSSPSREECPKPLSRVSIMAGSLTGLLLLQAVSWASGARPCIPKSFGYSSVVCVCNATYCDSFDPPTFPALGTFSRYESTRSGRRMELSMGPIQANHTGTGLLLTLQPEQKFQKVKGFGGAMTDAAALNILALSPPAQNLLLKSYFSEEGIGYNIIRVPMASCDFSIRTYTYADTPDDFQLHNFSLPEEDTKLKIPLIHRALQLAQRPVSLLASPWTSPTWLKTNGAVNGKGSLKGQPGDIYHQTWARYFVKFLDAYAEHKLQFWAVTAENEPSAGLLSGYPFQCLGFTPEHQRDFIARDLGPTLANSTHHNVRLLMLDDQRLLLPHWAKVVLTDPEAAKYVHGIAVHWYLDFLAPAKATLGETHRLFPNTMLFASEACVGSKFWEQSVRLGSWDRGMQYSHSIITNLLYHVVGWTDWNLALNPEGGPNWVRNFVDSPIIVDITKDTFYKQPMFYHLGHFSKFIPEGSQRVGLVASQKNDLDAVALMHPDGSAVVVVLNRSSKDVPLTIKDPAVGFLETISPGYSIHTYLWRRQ
Summary of the method: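 Compounds titrated from 0.6 nM upwards against 0.2 nM enzyme in pH 5.9 citric acid/KH2PO4, taurocholate, tween-20; blue fluorogenic substrate 80 uM, 40 min room temperature, stopped and read Ex 365/Em 440 for AC50.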

[2] = AP1 Signaling Pathway (AID 357); details: ME-180 AP-1-bla reporter, EGF-induced, beta-lactamase ratio, 5 h; at 7.69 µM (top of the series) unless noted;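 also: ME-180 reporter cells stimulated with EGF at its EC50 level; % is scaled to controls: 0 for no effect and ±100 for the full control effect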
Summary of the method: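 Modulation of EGF-driven AP-1 transcription was assessed with a beta-lactamase reporter in ME-180 cells. Compound and EC50 EGF were co-incubated 5 hours at 37 °C before 2.5-hour CCF4 loading at room temperature and dual-emission reading.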

[3] = target: Cytochrome P450 1A2 (Homo sapiens) (UniProt P05177); test: p450-cyp1a2 (AID 410; calls by dose curve; also: potency is read from the fitted curve at half-maximal effect;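 as to activity change, negative = inhibition: -100% = full effect of reference inhibitor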); details: recombinant CYP1A2, luciferin-ME demethylation, luminescence; series mostly up to 57 µM
Cytochrome P450 1A2 (Homo sapiens), sequence (P05177 whole entry, looked up): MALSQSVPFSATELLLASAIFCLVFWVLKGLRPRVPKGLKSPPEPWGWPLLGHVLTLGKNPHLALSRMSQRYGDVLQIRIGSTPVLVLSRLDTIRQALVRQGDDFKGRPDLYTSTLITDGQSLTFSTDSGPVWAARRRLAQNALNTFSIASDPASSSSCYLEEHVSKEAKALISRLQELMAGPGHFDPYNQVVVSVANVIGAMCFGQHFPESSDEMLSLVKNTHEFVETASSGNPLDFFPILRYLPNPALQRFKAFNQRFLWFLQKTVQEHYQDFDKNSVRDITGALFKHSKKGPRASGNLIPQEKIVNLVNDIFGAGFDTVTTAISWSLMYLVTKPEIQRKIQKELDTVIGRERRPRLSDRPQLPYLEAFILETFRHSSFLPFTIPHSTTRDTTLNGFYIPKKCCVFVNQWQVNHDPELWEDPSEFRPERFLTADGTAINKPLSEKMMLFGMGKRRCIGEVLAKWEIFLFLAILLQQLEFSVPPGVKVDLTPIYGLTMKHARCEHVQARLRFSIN
Summary of the method: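 Human CYP1A2 (20nM) demethylated Luciferin-ME at its Km (100uM) in 100mM KPO4. After 10 min compound preincubation, NADPH regeneration ran the reaction 60 min at room temperature. Luciferin was read by luminescence, normalized to 57 uM furafylline.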

[4] = NFAT Signaling Pathway (AID 444); details: Jurkat NFAT-bla M1, carbachol, beta-lactamase ratio, 5 h; at 7.69 µM (top of the series) unless noted;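 also: carbachol stimulus at about its EC50 of 1 µM final; % is scaled to controls: 0 for no effect and ±100 for the full control effect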
Summary of the method: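 Jurkat cells carrying an NFAT-driven β-lactamase reporter and co-transfected muscarinic M1 receptor were treated with compound plus carbachol (1 uM final, an EC50 level) for 5 h at 37 °C. CCF4 loading followed for 1 h at RT; 460/530 nm ratio gave %activity.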

[5] = Stat Signaling Pathway (AID 446); details: ME-180 SIE beta-lactamase reporter, IL-6 stimulated, 5 h; at 7.69 µM (top of the series) unless noted;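 also: ME-180 cervical cancer cells given 40 pM IL-6 alongside compound; SIE-controlled beta-lactamase reporter measured as 460/530 nm FRET emission ratio; % is scaled to controls: 0 for no effect and ±100 for the full control effect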
Summary of the method: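 ME-180 SIE-bla cells; overnight plating; cpd + IL-6 40 pM, 5 h, 37 C; LiveBLAzer 2.5 h RT; 460/530 nm emission ratio. Normalized to 300 pM IL-6 and 125 nM JAK inhibitor controls.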

[6] = target: Glucocorticoid receptor (Homo sapiens) (UniProt P04150); test: GR-EFC Redistribution (AID 451; calls by dose curve; also: potency is read from the fitted curve at half-maximal effect); details: CHO-K1 GR-EFC translocation, beta-gal luminescence, 2 h
Glucocorticoid receptor (Homo sapiens), sequence (P04150 whole entry, looked up, the tested form may be a part): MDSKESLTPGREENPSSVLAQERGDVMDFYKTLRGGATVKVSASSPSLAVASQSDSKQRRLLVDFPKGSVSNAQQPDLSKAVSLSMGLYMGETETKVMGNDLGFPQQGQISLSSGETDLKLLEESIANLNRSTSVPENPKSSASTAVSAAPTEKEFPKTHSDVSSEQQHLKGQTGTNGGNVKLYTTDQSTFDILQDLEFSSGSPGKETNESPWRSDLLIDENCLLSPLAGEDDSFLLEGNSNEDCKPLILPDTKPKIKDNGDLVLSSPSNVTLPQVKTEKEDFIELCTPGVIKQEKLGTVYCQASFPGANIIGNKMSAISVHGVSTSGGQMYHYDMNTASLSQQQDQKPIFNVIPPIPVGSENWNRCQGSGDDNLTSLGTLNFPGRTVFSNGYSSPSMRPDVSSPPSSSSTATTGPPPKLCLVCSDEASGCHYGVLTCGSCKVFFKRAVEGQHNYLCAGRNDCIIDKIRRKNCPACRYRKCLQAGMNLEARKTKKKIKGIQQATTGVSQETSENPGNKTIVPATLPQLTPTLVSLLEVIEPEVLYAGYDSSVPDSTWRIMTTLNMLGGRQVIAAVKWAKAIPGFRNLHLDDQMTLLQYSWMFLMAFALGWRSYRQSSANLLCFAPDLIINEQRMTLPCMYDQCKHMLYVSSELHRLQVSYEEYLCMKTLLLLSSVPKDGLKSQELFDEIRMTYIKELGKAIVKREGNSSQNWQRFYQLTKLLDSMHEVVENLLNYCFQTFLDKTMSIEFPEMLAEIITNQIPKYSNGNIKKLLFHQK
Summary of the method: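 CHO-K1 cells stably expressing nuclear-localized β-gal enzyme acceptor and GR fused C-terminally to the enzyme donor fragment; ligand-driven nuclear translocation restores β-gal by complementation. Compounds titrated up to 46 uM final, 2 h at 37 °C; luminescence read.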

[7] = target: Mitogen-activated protein kinase 10 (Mus musculus) (UniProt Q61831); test: JNK3 AlphaScreen Assay (AID 530); details: JNK3 lysate, c-Jun phosphorylation; series mostly up to 57.1 µM;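 also: kinase came from lysate of stimulated human HepG2 cells; signal reports phosphorylation of biotinylated GST-cJun 1-79 at Ser73 with 10 µM ATP; % is scaled to controls: 0 for no effect and ±100 for the full control effect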
Summary of the method: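 JNK3 came from HepG2 lysates pre-activated with IL-1beta and TNF-alpha and phosphorylated biotinylated GST-cJun (1-79) at 10 uM ATP, pH 7.6, room temperature. Compounds were titrated. AlphaScreen signal used anti-phospho-cJun (Ser73) antibody.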

[8] = target: 3',5'-cyclic-AMP phosphodiesterase 4B (Homo sapiens) (UniProt Q07343); test: qHTS Assay for Inhibitors of PDE-IV (AID 607; active = well fitted activation curve with a large enough effect in the main read-out, with a control signal flat, not every such curve was filed as active; also: % of control where 0% means no effect); details: HEK293 ACTOne CNG channel cells, membrane potential fluorescence; series mostly up to 22.9 µM
3',5'-cyclic-AMP phosphodiesterase 4B (Homo sapiens), sequence (Q07343 whole entry, looked up): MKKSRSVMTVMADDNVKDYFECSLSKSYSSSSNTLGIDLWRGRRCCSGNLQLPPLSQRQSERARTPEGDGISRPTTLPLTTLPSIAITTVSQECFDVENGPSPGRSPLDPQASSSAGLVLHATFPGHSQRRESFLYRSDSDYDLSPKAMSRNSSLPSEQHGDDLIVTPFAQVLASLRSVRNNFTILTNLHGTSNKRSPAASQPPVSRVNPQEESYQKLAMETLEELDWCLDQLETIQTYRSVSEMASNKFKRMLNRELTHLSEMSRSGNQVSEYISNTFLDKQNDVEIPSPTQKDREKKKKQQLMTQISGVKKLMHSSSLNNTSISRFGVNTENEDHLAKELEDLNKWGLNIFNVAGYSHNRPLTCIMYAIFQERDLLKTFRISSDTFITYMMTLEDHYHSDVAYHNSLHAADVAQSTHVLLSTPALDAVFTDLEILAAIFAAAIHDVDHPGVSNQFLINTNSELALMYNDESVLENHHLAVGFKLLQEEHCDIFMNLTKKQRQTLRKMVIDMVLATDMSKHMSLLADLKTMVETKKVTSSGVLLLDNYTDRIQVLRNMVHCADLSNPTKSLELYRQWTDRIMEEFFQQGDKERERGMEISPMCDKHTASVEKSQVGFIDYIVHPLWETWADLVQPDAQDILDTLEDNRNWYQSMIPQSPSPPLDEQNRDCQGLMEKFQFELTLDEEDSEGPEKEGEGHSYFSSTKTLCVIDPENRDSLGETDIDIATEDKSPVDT
Summary of the method: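 ACTOne HEK293 cells carry a modified cAMP-gated CNG channel and express endogenous PDE4; plated 1000 cells/well, compounds up to 22.9 uM final. Membrane-potential dye fluorescence (ex 535/em 590) was read; parental cells received 10 uM forskolin + 100 uM RO 20-1724.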

[9] = qHTS Assay for Lipid Storage Modulators (AID 1519; calls by dose curve); details: Drosophila S3 cells, BODIPY lipid droplet/cell ratio, laser cytometry, cells loaded with oleic acid; for activity change, negative = inhibition: at 57.5 µM (top of the series)
Summary of the method: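 Cells seeded at 5,000 per well were treated with compounds over a concentration series and loaded with oleic acid (400 uM, as added). Lipid droplet fluorescence (488 nm excitation, 500-530 nm channel) was read by laser-scanning cytometry and normalized to 20 uM Triacsin C.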

[10] = Primary qHTS for small molecule stabilizers of the endoplasmic reticulum resident proteome: Secreted ER Calcium Modulated Protein (SERCaMP) assay (AID 1508630; active = well fitted curve in the direction sought with a large enough effect; an effect the other way counts as inactive or inconclusive; also: % is scaled to controls: 0 for no effect and ±100 for the full control effect); details: SH-SY5Y GLuc-SERCaMP (Gaussia luciferase released on ER calcium loss) secretion, thapsigargin, luminescence; series mostly up to 38.4 µM
Summary of the method: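 GLuc-SERCaMP-expressing SH-SY5Y cells, pretreated 16 h with compound, are challenged with thapsigargin to empty ER calcium stores; after 4 h, coelenterazine is added directly to the medium and luminescence is imaged.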

[11] = target: Glucocorticoid receptor (Homo sapiens) (UniProt P04150); test: GR-GFP Redistribution (AID 450;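 active = compounds whose dose series gives a full or clear partial fitted curve of increased nuclear translocation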; also: potency is read from the fitted curve at half-maximal effect); details: U2OS GR-GFP nuclear translocation, laser cytometry, 2 h
[12] = target: Cytochrome P450 3A4 (Homo sapiens) (UniProt P08684); test: qHTS Assay for Inhibitors and Substrates of Cytochrome P450 3A4 (AID 884; active = well fitted curve in the direction sought with a large enough effect; an effect the other way counts as inactive or inconclusive; also: potency is read from the fitted curve at half-maximal effect; nearly all actives have a fitted effect of over 50% in size); details: recombinant CYP3A4, Luciferin-PPXE luminescence; series mostly up to 57.1 µM
Cytochrome P450 3A4 (Homo sapiens), sequence (P08684 whole entry, looked up): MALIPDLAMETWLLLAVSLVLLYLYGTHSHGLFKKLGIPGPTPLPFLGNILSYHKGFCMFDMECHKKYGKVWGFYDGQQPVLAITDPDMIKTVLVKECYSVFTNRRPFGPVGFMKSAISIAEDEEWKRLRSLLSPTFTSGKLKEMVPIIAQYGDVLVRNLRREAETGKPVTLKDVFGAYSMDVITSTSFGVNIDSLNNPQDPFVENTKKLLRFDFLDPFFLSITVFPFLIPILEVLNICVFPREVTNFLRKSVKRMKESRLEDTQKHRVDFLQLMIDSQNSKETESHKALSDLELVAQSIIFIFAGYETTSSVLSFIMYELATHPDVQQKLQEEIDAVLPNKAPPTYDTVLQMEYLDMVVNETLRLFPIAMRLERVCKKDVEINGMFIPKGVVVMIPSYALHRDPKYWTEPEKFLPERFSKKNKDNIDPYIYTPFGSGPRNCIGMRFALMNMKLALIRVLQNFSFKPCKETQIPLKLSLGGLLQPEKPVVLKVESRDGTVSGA
Summary of the method: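 20 nM human CYP3A4 with 25 uM Luciferin-PPXE (at KM) in 200 mM KPO4, preincubated 10 min with compound; NADPH regeneration started a 60 min RT reaction. Luciferin detected by luminescence, normalized to 57 uM ketoconazole as full inhibition.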

[13] = target: Cytochrome P450 3A4 (Homo sapiens) (UniProt P08684); test: qHTS Assay for Activators of Cytochrome P450 3A4 (AID 885; active = well fitted curve in the direction sought with a large enough effect; an effect the other way counts as inactive or inconclusive; also: nearly all actives have a fitted effect of over 65% in size); details: recombinant CYP3A4, Luciferin-PPXE luminescence, 60 min; series mostly up to 57.1 µM
Summary of the method: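 20nM CYP3A4 + 25uM Luciferin-PPXE (=KM), 200mM KPO4; cpd 10 min RT; NADPH regen, 60 min RT; stop w/ detection buffer, 20 min; luminescence. Normalized to 57 uM ketoconazole.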

[14] = Confirmation and Secondary Assay for Modulators of Hemoglobin Beta Chain Splicing at IVS2 654 locus (AID 910; active = well fitted curve in the direction sought with a large enough effect; an effect the other way counts as inactive or inconclusive;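 also: per-well total GFP intensity by laser scanning cytometry after 2-day treatment; % of control where 0% means no effect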); details: HeLa EGFP-654 splicing reporter, GFP fluorescence, 48 h; series mostly up to 38.3 µM
Summary of the method: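 HeLa cells stably carrying EGFP interrupted by mutant beta-globin IVS2-654 intron (CMV-driven) were treated with compound for 2 days at 37C; corrected splicing was scored as total peak GFP intensity per well (488 nm excitation, 500-520 nm emission).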

[15] = Confirmation and Secondary Assay for Modulators of Hemoglobin Beta Chain Splicing at IVS2 705 locus (AID 930; active = well fitted curve in the direction sought with a large enough effect; an effect the other way counts as inactive or inconclusive;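 also: HeLa cells stably expressing the EGFP-705 splicing reporter; GFP fluorescence per well restored by corrected splicing of the IVS2-705 intron in EGFP; % of control where 0% means no effect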); details: HeLa EGFP-705 splicing reporter, GFP fluorescence, 48 h; series mostly up to 38.3 µM
Summary of the method: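 HeLa IVS2-705 EGFP reporter cells, 500/well, compound 2 d at 37C; correct splicing yields fluorescent EGFP. Control: 500 nM antisense PNA. Read-out: total peak GFP intensity.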

[16] = qHTS Assay for Identification of Small Molecule Agonists for Hypoxia Response Element Signaling Pathway (AID 914; active = well fitted activation curve with a large enough effect in the signal ratio, with a control signal flat, not every such curve was filed as active; the % refers to the signal ratio; also: % of control where 0% means no effect); details: ME-180 (cervical carcinoma) HRE-bla reporter, beta-lactamase ratio, CoCl2, 17 h; activation: stronger effect = higher value
Summary of the method: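 HRE-bla ME-180 assay for agonist-like enhancement of an EC50 CoCl2 stimulus: 17 h at 37 degrees Celsius, CCF4 for 2.5 h, ratiometric 460/530 nm signal converted to %Activity and fitted to AC50.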

[17] = measured here: cell count channel max response
[18] = measured here: lipid channel max response

Structure (SMILES) | Potency [1] | activity change, negative = inhibition [2] | Potency [3] | activity change, negative = inhibition [4] | activity, negative = inhibition [5] | Potency [6] | outcome [7] | Potency [8] | activity change, negative = inhibition [9] | max response [9, 17] [%] | max response [9, 18] [%] | Potency [10] | Potency [11] | Potency [12] | Potency [13] | outcome [14] | outcome [15] | activation [16]
COC(=O)N1CCC2(CC1)CN(c1cccc(-c3ccccc3)c1)C2 | > 11.4 µM (inactive) | -12.5% (inactive) | inactive | -3.27% (inactive) | 4.85% (inactive) | > 46 µM (inactive) | inactive | inactive | 4.36% (inactive) | 23.2 | 29.4 | inactive | – | – | – | – | – | –
c1ccc2c(-n3ccnc3)nc(-c3ccoc3)nc2c1 | > 11.4 µM (inactive) | -13.9% (inactive) | 0.501 µM (active) | 3.28% (inactive) | 7.69% (inactive) | > 46 µM (inactive) | inactive | – | 9.53% (inactive) | 10.7 | 22.4 | inactive | > 46 µM (inactive) | 0.199 µM (active) | inactive | inactive | inactive | –
COc1ccccc1CNc1ccnc(-c2ccoc2)n1 | > 11.4 µM (inactive) | -2.58% (inactive) | 1.58 µM (active) | -21% (inactive) | -4.66% (inactive) | > 46 µM (inactive) | inactive | – | 8.47% (inactive) | -15.1 | 2.83 | inactive | > 46 µM (inactive) | 2.51 µM (active) | inactive | inactive | inactive | –
COC(=O)N1CCC2(CCN(C(=O)NC(C)C)CC2)CC1 | > 11.4 µM (inactive) | -1.37% (inactive) | 20 µM (active) | -29.8% (inactive) | -1.69% (inactive) | > 46 µM (inactive) | inactive | inactive | 2.86% (inactive) | 7.58 | 13.7 | inactive | – | – | – | – | – | –
CC(=O)N1CCC2(CCCN(c3ccccn3)C2)CC1 | > 11.4 µM (inactive) | 4.59% (inactive) | inactive | 3.45% (inactive) | -5.49% (inactive) | > 46 µM (inactive) | inactive | inactive | 5.15% (inactive) | 19.4 | 28 | inactive | – | – | – | – | – | –
O=C(Nc1cccc(F)c1)N1CCC2(CCNCC2)CC1 | > 11.4 µM (inactive) | -5.25% (inactive) | inactive | -3.25% (inactive) | -4.9% (inactive) | > 46 µM (inactive) | inactive | inactive | 2.6% (inactive) | 17.4 | 23.2 | inactive | – | – | – | – | – | –
COc1ncc2nc(-c3cccc(C#N)c3)c(=O)n(CCC#N)c2n1 | > 11.4 µM (inactive) | -2.26% (inactive) | 20 µM (active) | -6.7% (inactive) | -3.36% (inactive) | > 46 µM (inactive) | inactive | inactive | 3.8% (inactive) | 14.2 | 20.3 | inactive | > 9.22 µM (inactive) | – | inactive | – | – | -3.76% (inactive)
